Screens from PubChem.
Shown are actives, neighbours in structure and some others; about 7% of the full set was active somewhere.
KAT2A inh: blocks human GCN5L2 histone acetyltransferase | GCN5L2 HAT assay, ThioGlo1 CoA-SH fluorescence | Potency, µM (highest dose often 58.9 µM), without a hit: at the highest dose activity change, negative = inhibition, hits mostly inhibitors | 390,000 tested, 0.21% active | AID 504327; further: potency means the concentration at half of the fitted maximal effect; on the % scale 0 is the no-effect control and ±100 the full control effect
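Fluorescence readout, Ex340nm/Em540nm: ThioGlo1 (50uM final) reacts with free CoA thiol released as 20nM GCN5L2 acetylates H3(1-25) peptide (75uM) using acetyl-CoA (70uM). Compound and enzyme sat 15 min beforehand; 20 min room-temperature reaction.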
BAZ2B inh: inhibitors of human BAZ2B bromodomain; Q9UIF8; AlphaScreen BAZ2B-H3K14Ac peptide displacement; Potency, µM (series often up to 114 µM), without a hit: at the highest dose activity change, negative = inhibition, hits mostly inhibitors; 360,000 tested, 4.4% active; AID 504333; further: potency means the concentration at half of the fitted maximal effect; on the % scale 0 is the no-effect control and ±100 the full control effect; nearly all actives have a fitted effect of over 60% in size
Target sequence (Q9UIF8 whole entry, looked up): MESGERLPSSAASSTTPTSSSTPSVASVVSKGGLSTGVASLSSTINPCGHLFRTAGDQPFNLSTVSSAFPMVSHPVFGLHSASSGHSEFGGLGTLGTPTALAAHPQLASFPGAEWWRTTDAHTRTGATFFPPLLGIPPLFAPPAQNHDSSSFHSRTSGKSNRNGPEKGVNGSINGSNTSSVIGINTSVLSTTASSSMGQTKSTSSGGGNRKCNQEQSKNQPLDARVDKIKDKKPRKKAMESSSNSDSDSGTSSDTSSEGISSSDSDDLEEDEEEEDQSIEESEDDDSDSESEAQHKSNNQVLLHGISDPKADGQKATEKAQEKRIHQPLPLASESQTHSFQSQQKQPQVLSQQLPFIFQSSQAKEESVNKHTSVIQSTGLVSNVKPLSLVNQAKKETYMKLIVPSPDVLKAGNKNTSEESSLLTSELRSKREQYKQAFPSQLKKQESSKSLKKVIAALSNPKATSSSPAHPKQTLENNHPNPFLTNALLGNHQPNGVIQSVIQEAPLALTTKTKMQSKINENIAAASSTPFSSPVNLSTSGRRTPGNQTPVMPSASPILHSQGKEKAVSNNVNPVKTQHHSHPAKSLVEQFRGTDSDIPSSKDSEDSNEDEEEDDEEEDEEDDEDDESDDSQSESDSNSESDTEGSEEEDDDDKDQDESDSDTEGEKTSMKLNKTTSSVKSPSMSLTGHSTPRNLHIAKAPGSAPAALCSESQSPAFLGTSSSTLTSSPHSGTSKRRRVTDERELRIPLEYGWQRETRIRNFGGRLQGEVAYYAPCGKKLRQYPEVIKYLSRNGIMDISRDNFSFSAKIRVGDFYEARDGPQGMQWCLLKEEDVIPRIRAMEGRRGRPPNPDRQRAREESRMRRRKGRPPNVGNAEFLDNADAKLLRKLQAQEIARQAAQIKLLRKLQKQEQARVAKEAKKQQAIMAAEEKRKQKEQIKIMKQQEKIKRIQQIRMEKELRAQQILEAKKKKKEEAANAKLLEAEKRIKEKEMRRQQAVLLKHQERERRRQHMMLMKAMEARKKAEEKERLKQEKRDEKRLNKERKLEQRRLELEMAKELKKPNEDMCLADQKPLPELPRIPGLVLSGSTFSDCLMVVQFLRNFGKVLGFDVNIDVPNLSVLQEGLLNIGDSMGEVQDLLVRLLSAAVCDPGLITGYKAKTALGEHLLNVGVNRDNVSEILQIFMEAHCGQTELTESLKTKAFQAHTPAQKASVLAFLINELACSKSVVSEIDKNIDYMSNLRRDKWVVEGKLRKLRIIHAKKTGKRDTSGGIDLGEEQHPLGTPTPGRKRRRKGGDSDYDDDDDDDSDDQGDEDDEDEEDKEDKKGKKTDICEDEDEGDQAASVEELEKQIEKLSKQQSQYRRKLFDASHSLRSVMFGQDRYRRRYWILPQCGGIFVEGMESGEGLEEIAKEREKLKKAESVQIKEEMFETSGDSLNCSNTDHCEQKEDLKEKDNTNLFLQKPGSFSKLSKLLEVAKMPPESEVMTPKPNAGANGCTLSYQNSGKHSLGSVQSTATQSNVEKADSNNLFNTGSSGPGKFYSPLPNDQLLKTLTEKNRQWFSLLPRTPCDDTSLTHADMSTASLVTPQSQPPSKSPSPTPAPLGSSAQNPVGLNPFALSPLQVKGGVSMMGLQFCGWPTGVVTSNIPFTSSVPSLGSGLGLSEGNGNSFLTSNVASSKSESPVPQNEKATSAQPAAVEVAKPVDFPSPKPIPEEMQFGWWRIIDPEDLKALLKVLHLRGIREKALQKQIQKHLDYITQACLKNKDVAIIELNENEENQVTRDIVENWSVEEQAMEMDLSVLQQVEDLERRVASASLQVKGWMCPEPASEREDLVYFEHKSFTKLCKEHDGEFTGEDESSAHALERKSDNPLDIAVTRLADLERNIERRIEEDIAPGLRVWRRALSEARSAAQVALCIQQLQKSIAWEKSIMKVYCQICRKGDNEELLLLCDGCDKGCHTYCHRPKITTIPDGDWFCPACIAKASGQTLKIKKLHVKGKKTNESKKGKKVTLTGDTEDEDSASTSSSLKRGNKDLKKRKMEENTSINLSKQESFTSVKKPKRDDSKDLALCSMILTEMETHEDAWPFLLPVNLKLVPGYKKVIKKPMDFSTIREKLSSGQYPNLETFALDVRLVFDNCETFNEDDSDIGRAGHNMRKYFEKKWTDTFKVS
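Multi-concentration screen (max 110 uM) measuring displacement of acetylated histone H3 peptide from BAZ2B by AlphaScreen, using 50 nM protein, 50 nM peptide and 10 ug/mL streptavidin donor plus Ni-chelate acceptor beads.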
PLK1 PBD block: blocks phosphopeptide binding to human PLK1 polo-box domain; P53350; Plk1 PBD binding of FITC phosphopeptide, fluorescence polarization; Potency, µM, for inactives: max response, negative = inhibition, most hits filed as inhibitors; 360,000 tested, 2.8% active; AID 720504; further: potency means the concentration at half of the fitted maximal effect; series mostly up to about 57 µM; on the % scale 0 is the no-effect control and ±100 the full control effect; nearly all actives have a fitted effect of over 65% in size
JMJD2A Tudor: inhibitors of human JMJD2A Tudor domain. Potency, µM (highest dose often 114 µM), without a hit: at the top dose activity change, negative = inhibition, usual class: inhibitors. O75164. AID 504339. 390,000 tested, 4.4% active. AlphaScreen JMJD2A-Tudor / H3K4me3 peptide binding; further: potency means the concentration at half of the fitted maximal effect; on the % scale 0 is the no-effect control and ±100 the full control effect; nearly all actives have a fitted effect of over 50% in size
PI5P4Ka inh: blocks human PI5P4K alpha kinase activity | P48426 | PI5P4Kalpha enzyme, ADP-Glo luminescence, 60 min; active compounds read low | max response, % | 330,000 tested, 1.2% active | AID 652105; active means max response of -50% or lower; inconclusive means between -30% and -50%; inactive means -30% or higher; further: value at the top dose of about 77 µM; on the % scale 0 is the no-effect control and ±100 the full control effect
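Enzyme plus substrate dispensed, test compounds pinned in, then ATP (5 microM final) added. After 60 min at RT, ADP-Glo reagent 1 for 45 min and reagent 2 for 30 min preceded luminescence imaging.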
HP1b binding inh: inhibitors of HP1-beta chromodomain binding to methylated histone tails; AlphaScreen HP1-beta / biotin-H3K9me3 peptide binding; Potency, µM (top dose mostly 114 µM), without a hit: at the highest dose activity change, negative = inhibition, hits mostly inhibitors; 390,000 tested, 0.56% active; AID 540317; further: potency means the concentration at half of the fitted maximal effect; nearly all actives have a fitted effect of over 70% in size
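HP1-beta protein (50 nM final) preincubated 30 min at room temperature with biotinylated H3(1-18)K9me3 peptide (50 nM) in PBS pH 7.4, 0.01% Tween-20, then compound added for 30 min. AlphaScreen streptavidin donor/nickel chelate acceptor beads (10 ug/mL final), 30 min dark, luminescence read.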
* hit, by the source's call; ? = inconclusive; . = not tested or not shown; [ ] = remark or other dose. Unless noted, the call rests on the fitted dose curve; in most records, active means well fitted curve in the direction sought with a large enough effect; inconclusive means small, poorly fitted or top-dose-only effect, or another doubt; inactive means no such curve, though single readings can be large; an effect the other way counts as inactive or inconclusive.

SMILES | KAT2A inh | BAZ2B inh | PLK1 PBD block | JMJD2A Tudor | PI5P4Ka inh | HP1b binding inh
NNc1nc(-c2ccccc2)cc(-c2ccccc2O)n1 | -18% | 50µM* | -5% | ? | . | 3%
Clc1ccc(Cn2cnc3ccccc32)cc1 | -6% | -3% | -4% | -16% | 2 | 27%
Cc1cccc(Nc2nnc(SC/C(O)=C(\C#N)c3nc4ccccc4[nH]3)s2)c1C | -6% | -4% | -21% | -36% | -59* | -4%
CN(C(=S)NC(=O)c1ccc(F)cc1)C1CCCCC1 | -2% | -26% | -21% | -24% | -3 | 39%
COc1ccc(-c2[nH]ncc2N=Nc2cc(C)cc(C)c2)cc1 | -12% | ? | -17% | -20%[11.4 µM] | 14 | -17%
CC1Cc2ccccc2N1C(=O)c1ccc(N2CCCCC2)c([N+](=O)[O-])c1 (stereo not drawn) | -6% | 32µM* | 1% | 40µM* | 13 | ?
N#Cc1cc(C#N)c(SCC(=O)N2CC(=O)Nc3ccccc32)nc1N | -5% | -1% | -4% | -26% | -53* | 42%
COc1ccc(Cc2n[nH]c(=S)n2C)cc1Br | 3% | 11% | -7% | 20µM* | -1 | 5%
Cc1ccc(C(=O)CCC(=O)OCC(=O)Nc2nnc(-c3ccccc3)o2)cc1 | 1% | ? | -17% | -26% | -26 | 8%
CCOc1cc(CNc2ccc3c(c2)OCCO3)cc(Br)c1OCC | -8% | 25µM* | 1% | 45µM* | 18 | -76%
Cc1cc(N2CCN(c3ccccc3)CC2)n2cc(-c3ccccc3)nc2n1 | 18% | 45µM* | -6% | ? | -2 | -35%
O=c1[nH][nH]cc1C=Nc1ccccc1O | 1% | 40µM* | 1% | -25% | 0 | 50%
Cn1nc(C(=O)OCC(=O)Nc2ccc(Cl)cc2Cl)c2ccccc2c1=O | 1% | 3% | -14% | -4% | -2 | 39%
CC1CC(=O)c2c(cc3c(-c4c(O)cc(O)c5c(O)c6c(cc45)OC(C)CC6=O)c(O)cc(O)c3c2O)O1 (stereo not drawn) | ? | 40µM* | 27µM* | 45µM* | -80* | ?
O=C(NNC(=O)c1ccc2[nH]c(=O)c(=O)[nH]c2c1)c1cccc(Br)c1 | -13% | -24% | -18% | -15% | -16 | 41%
CCN1CCN(C/C(C)=C/c2ccccc2)CC1 | -6% | -6% | 5% | 2% | -3 | 23%
C/C=C\C=C\C(=O)Nc1cccc(C2=NOC3(C2)C[C@H](C(N)=O)N(C(=O)c2ccccc2C(=O)c2ccccc2)C3)c1 (stereo partly drawn) | 1% | -31% | -1% | -28% | -52* | 25%
CCN(CC)CCOc1cccc(C(C)C)c1 | -1% | ? | -4% | 6.3µM* | 8 | ?
Cc1ccc(/C=C2/SC(=S)N(CCC(=O)N3CCN(c4ccccc4)CC3)C2=O)cc1 | -23% | -2% | . | . | . | .
CCOc1ccc(NC(=O)Cn2cnc3nc4c(cc3c2=O)CCCC4)cc1 | -17% | -1% | . | -25% | . | 19%[57 µM]
CCOC(=O)C1(Cc2cccc(Cl)c2)CCCN(C(=O)c2ccco2)C1 (stereo not drawn) | -6% | -16%[57.1 µM] | 13µM* | ? | -11 | 12%
Cc1cccc(C(=O)NC(=S)Nc2ccc(S(=O)(=O)N(C)c3ccccc3)cc2)c1 | -3% | -3% | -15% | -25% | -1 | -9%
Cc1ccc(NC(=O)Cn2cc(S(=O)(=O)NC(C)C)c(S(=O)(=O)NC(C)C)c2)cc1Cl | -3% | 2%[57.1 µM] | . | -10% | . | 22%
Cc1nn(-c2ccccc2)c2nc(-c3ccncc3)cc(C(=O)NCc3ccco3)c12 | -9% | -1% | 30µM* | ? | ? | -12%
Cc1ccccc1OCC(=O)NCC(=O)OCc1cccc2ccccc12 | . | . | . | -13%[57.1 µM] | . | 33%[57 µM]
SMILES | KAT2A inh | BAZ2B inh | PLK1 PBD block | JMJD2A Tudor | PI5P4Ka inh | HP1b binding inh
CCOc1ccc(NC(=O)c2c(NCc3ccc(C)o3)sc3c2CCCCC3)cc1 | -25% | -22% | . | ? | . | 8%
COc1ccc(CNC(=O)c2ccc(Sc3ccc(Cl)cc3)c(NC(C)=O)c2)c(OC)c1 | 0% | -9% | . | -24% | . | 9%
COc1ccccc1NC(=O)c1ccc(NC(=O)Cc2n[nH]c(=O)c3ccccc23)cc1 | -4% | -1% | 10% | -6% | 0 | 34%
CC1CCCCN1C(=O)c1c(Cl)cnn1C (stereo not drawn) | -2% | -2% | 0% | 2% | -2 | 49%
Cc1ccc(NC(=O)c2cc(-n3cnnc3)ccc2Cl)cc1 | -8% | 8% | -1% | -16% | . | 20%
COc1ccccc1-c1sc2ccccc2c1-c1ccc(OCCN2CCCCC2)cc1 | -7% | . | -3% | 35µM* | 6 | ?
COc1ccc2c(c1)CCC1(C)CC(=O)C(Br)=C21 (stereo not drawn) | . | . | 5% | . | 1 | .
CCN(CC)c1ccc(NC(=O)COc2ccccc2C#N)cc1S(=O)(=O)Nc1ccccc1OC | 0% | -34% | 5.3µM* | ? | ? | ?
COc1cccc(-c2cc(C(=O)Nc3ccc(OC)cc3OC)no2)c1 | -4% | -4% | . | -4% | . | 34%
COCCCNC(=O)c1cc(S(=O)(=O)NCCCN2CCCC2=O)ccc1Cl | -1% | . | -10% | -10% | -1 | 24%
O=C(NNC(=S)NC1CCCCC1)c1cccc(S(=O)(=O)Nc2ccccc2Cl)c1 | -16% | -31% | 30µM* | ? | -1 | ?
CCOC(=O)CN1C(=O)S/C(=C/c2ccc(OC)c([N+](=O)[O-])c2)C1=O | -5% | 6% | -8% | 3% | -6 | 28%
O=C(CN1C(=O)CSC1=O)Nc1ccc2c(c1)OCCO2 | -7% | -7% | -14% | 1% | -55* | 29%
COc1ccc(OCC(O)CNS(=O)(=O)c2ccc(C)cc2)cc1 (stereo not drawn) | -6% | 4% | -11% | -25% | 2 | 23%
CCCCNc1c(-c2cccc(-c3cc(C(C)=O)cs3)c2)nc2cc(C)ccn12 | -16% | 28µM* | -21% | ? | -1 | -8%
O=C(CN1CCN(C(=O)CCC(=O)N2CCC(c3ccccc3)=N2)CC1)Nc1ccc(F)cc1 | -3% | 9% | -12% | -10% | 1 | 20%
OCc1cccc(Cl)c1Cl | 3% | . | . | . | . | .
Nc1cccc(Nc2ncnc3ccccc23)c1 | -23% | 50µM* | 6% | 4% | -5 | 20%
Cc1cc(Cl)c2oc(C(=O)N(C)CC3CCOCC3)c(C)c2c1 | -6% | -12%[57.1 µM] | 27µM* | ? | 10 | 23%
